# Assay results as given in PubChem BioAssay (NCATS).
# Results filed as inconclusive are left out. Unmarked numbers belong to inactive results. The source made the active and inactive calls. Calls come from the whole dose curve; as a rule, active = well fitted inhibition curve with a large enough effect; inconclusive = small, poorly fitted or top-dose-only effect; inactive = flat fitted curve, though single readings scatter.
# Test system: CRL-7250
# Experiment: Cytotoxic Profiling of Annotated Libraries Using Quantitative High-Throughput Screening (AID 1296008); note: nearly all actives have a fitted effect of over 60% in size
# Details: Five cell lines viability, CellTiter-Glo ATP luminescence, 48-72 h; max response: stronger effect = lower value
# Summary of the method: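 Cells exposed to compounds for 48 or 72 hr at 37 degrees Celsius. Viability read as ATP-coupled luminescence with CellTiter-Glo after 10 min at room temperature.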
# % is set by controls: 0 for no effect and ±100 for the full control effect; potency is the fitted concentration of half-maximal effect.
SMILES,outcome,max response,Potency
C=C(C)[C@@H](C)[C@H]1O[C@]23C[C@]4(CO2)C(CCC2[C@@]5(C)CC[C@H](O[C@@H]6OC[C@H](O)[C@H](O[C@@H]7O[C@H](CO)[C@@H](O)[C@H](O)[C@H]7O)[C@H]6O[C@@H]6O[C@@H](CO)[C@H](O)[C@H]6O)C(C)(C)C5CC[C@]24C)C3[C@@](C)(O)[C@@H]1OC(C)=O (some centres not stated),inactive,,
C[C@@H]1CC[C@]2(C(=O)O)CC[C@]3(C(=O)O)C(=CCC4[C@@]5(C)CC[C@H](O[C@@H]6O[C@@H](C)[C@H](O[C@@H]7O[C@H](CO)[C@@H](O)[C@H](O)[C@H]7O)[C@@H](O)[C@H]6O)C(C)(C)C5CC[C@]43C)C2[C@H]1C (some centres not stated),,0.369%,
CCC(CC)n1ccc2c(C(=O)NCc3c(C)cc(C)[nH]c3=O)cc(C#N)cc21,,-1.01%,
C=C1CCC2C(C)(CO[C@@H]3O[C@H](CO)[C@@H](O)[C@H](O)[C@H]3O)C(O)CCC2(C)C1C(=O)CC1=CCOC1=O (some centres not stated),,-10.6%,
O=c1c2ccccc2nc2n1CCC2O (configuration not stated),inactive,,
CC(=O)O[C@H]1C[C@@H]2[C@]3(CC[C@]4(C)[C@@H](C5(C)CCC(C(C)(C)O)O5)[C@@H](O)C[C@@]24C)C[C@@]32CC[C@H](O[C@@H]3OC[C@@H](O)[C@H](O)[C@H]3O)C(C)(C)[C@H]12 (some centres not stated),,4.65%,
CC1NC(=O)C(Cc2c[nH]c3ccccc23)NC1=O (configuration not stated),,2.89%,
CC(C)C(=O)c1cn(CC(=O)COc2ccc(Oc3ccccc3)cc2)c2ccc(C(=O)O)cc12,,3.02%,
COc1ccc2c(c1O)OC[C@H]1c3ccc(O)cc3O[C@@H]21,,2.17%,
C/C=C1/[C@H](O[C@@H]2O[C@H](CO)[C@@H](O)[C@H](O)[C@H]2O)OC=C(C(=O)OC)[C@H]1CC(=O)O[C@@H]1O[C@H](CO)[C@@H](O)[C@H](O)[C@H]1O,inactive,,
C=C(C)C(=O)O[C@H]1C[C@@](C)(OC(C)=O)[C@@]2(O)CC[C@@](C)(O)[C@H](OC(C)=O)[C@@]23OC(=O)C(COC)=C13,,3.52%,
Cc1ccc(C(=O)Nc2ccc(Oc3cc4cnn(C)c4cc3-c3cn[nH]c3)c(F)c2)c(=O)n1-c1ccc(F)cc1,,,4.67 µM (active)
